From the supplement of paper PMC6555819

How the values were obtained:
Assay in all cases: PBM binding z-score (relative to random genomic background probes); higher = stronger binding; sequences stand for … in GC…GCGATTGACAGCGTAGAATGAAGG
[1] = system: FXR:RXRa (NR concentration 270 nM, RXRa partner concentration 90 nM)
Procedure, shortened: (§1)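 Antibodies against each partner of ligand-free nuclear receptor dimers (one per run) detected binding on custom Agilent 4×180K protein-binding microarrays after 1 h incubation. The double-stranded probes had 34-nt variable regions carrying direct-repeat seeds, single-nucleotide variants, half-site ablations and random human genomic background sequences. Binding z-scores, from regression-normalized fluorescence, use the random background probes as reference.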

[2] = system: LXRa:RXRa (NR concentration 270 nM, RXRa partner concentration 90 nM)
Procedure, shortened: as §1

[3] = system: LXRa homodimer (NR concentration 270 nM)
Procedure, shortened: as §1

[4] = system: LXRb:RXRa (NR concentration 270 nM, RXRa partner concentration 90 nM)
Procedure, shortened: as §1

[5] = system: LXRb homodimer (NR concentration 270 nM)
Procedure, shortened: as §1

[6] = system: PPARg:RXRa 270nM:90nM, anti-RXR (NR concentration 270 nM, RXRa partner concentration 90 nM)
Procedure, shortened: as §1

[7] = system: PPARg:RXRa 30nM:10nM, anti-RXR (NR concentration 30 nM, RXRa partner concentration 10 nM)
Procedure, shortened: as §1

[8] = system: PPARg:RXRa 90nM:30nM, anti-RXR (NR concentration 90 nM, RXRa partner concentration 30 nM)
Procedure, shortened: as §1

[9] = system: PPARa:RXRa (NR concentration 270 nM, RXRa partner concentration 90 nM)
Procedure, shortened: as §1

[10] = system: PPARg:RXRa (NR concentration 180 nM, RXRa partner concentration 90 nM)
Procedure, shortened: as §1

Sequence	PBM binding z-score [1]	PBM binding z-score [2]	PBM binding z-score [3]	PBM binding z-score [4]	PBM binding z-score [5]	PBM binding z-score [6]	PBM binding z-score [7]	PBM binding z-score [8]	PBM binding z-score [9]	PBM binding z-score [10]
TCATATAGGTAAAAGGTCAAAGTCGGTGTGGTAA	6.77	6.41	4.99	5.78	2.43	10.5	10.9	12.4	–	–
TCGAGTAGGTTACGGGGGCATTCCGGGATGAAGA	2.68	2.91	0.0862	4.94	–	5.67	2.85	4.91	4.29	5.89
CATACAGGGTAAGCTAGGCCAGAGTAGGGACGGC	0.167	0.793	-0.335	-0.589	-0.153	-0.433	-0.335	-0.43	–	0.575
TCTTGTAGGTCAAAGGTTAAGAAAGCCGAAGCCT	7.08	6.11	2.09	5.26	1.73	10.7	11.9	12.2	–	–
TCGATTAGGTTACGGGGGCATTCAGGGATGAAGA	3.28	3.73	1.5	5.59	–	5.33	4.89	5.46	4.45	5.21
CTATGTAGGTTAATGGGGTCATTCAGTTTGAAAG	5.79	5.31	3.46	5.41	–	7.12	4.64	6.55	6.23	7.9
CTATGTAGGATAAGGGGGTCATTCAGTTTGAAAG	4.36	4.48	2.61	5.97	–	5.95	3.41	5.43	5.61	5.71
ATATGTAGGTGAAGGGTCATTCAGGTTGGTTCGC	4.21	4.29	1.74	3.78	1.03	11.2	11.3	12.7	–	–
CGAACTAGTTCAAGGACAGTGAATCTCCGCACGC	0.282	0.229	-0.253	-0.107	-0.693	0.0328	-0.735	-0.0258	–	–
CGAACTAGGTCAAAGGGCAGTGAAAGGCGACGTA	5.16	3.62	-0.00961	2.68	-0.302	10.2	10.2	11.2	–	–
TGAATGAGGTTAAAGGTCAGGGAACGTGGCGTCG	7.23	6	2.34	5.35	1.05	9.95	12.2	12.1	–	–
TCGGGTAGGTTACGGGGGCATTCAGGGATGAAGA	3.9	4.06	2.17	5.75	–	5.54	3.74	4.7	4.69	5.73
CGAACTAGGTCAAAGGTCAGTGAAAGGCGACGTA	7.45	6	2.09	5.55	0.335	11.3	12.7	14	–	–
GCTGCTCGGTCAACTGATGGTCAGCTAAAGCTCG	0.704	0.751	0.0425	-0.248	-0.201	-0.239	-0.686	-0.163	–	-0.584
CAAACTAGGTCACAGGGGTCAAAGTCCGTGCGTA	7.54	6.48	5.12	6.61	1.67	8.74	7.69	9.17	–	–
CCGAGTAGGTTACGAGGGGGCTTTCAGTGCGAAT	1.47	3.54	0.44	4.05	–	2.7	0.558	1.82	2.66	1.29
TTACCAAGGTGAAAGGTCATTGATGCACGCCTTG	6.65	6.17	4.61	5.39	1.12	9.21	9.49	10.9	–	–
CCTAGTAGGTTATGGGGCATTCAGGCAACGGTGA	0.561	0.515	-0.0293	0.689	-0.176	5.67	4.4	6.07	–	5.47
CTATGTAGGTTAAGTGGGTCATTCAGTTTGAAAG	1.59	2.35	0.645	2.29	–	5.61	2.89	4.9	4.58	5.98
GCTAGTTGGTCAGTAAATGGTCACACACCGGTCG	0.041	-0.126	-0.00637	-0.244	-0.204	-0.00235	-0.52	-0.282	–	0.366
CCGACTGGGGCAAAGGTCACCATACTCAGTACGA	4.94	4.64	1.94	4.54	-0.206	10	12.4	11.1	–	–
TCATATAGGTCAAAGGTGAAAGTCGGTGTGGTAA	7.15	6.06	2.14	5.58	1.91	9.8	10.4	11.4	–	–
TCGAGTAGGTAACGGGGGCATTCAGGGATGAAGA	1.53	1.83	0.159	4.16	–	4.51	2.68	3.8	3.41	4.6
TCTAGCAGGCCATAGGGTCACTCAAGAGGTACGG	2.31	1.65	-0.243	1.73	-0.428	3.27	2.5	3.13	–	2.46
CCGAGTAGGTTACGAGGGGGCATTAAGTGCGAAT	2.79	6.98	1.2	6.3	–	3.06	0.817	2.16	3.38	2.04
TCGAGTAGGTTCCGGGGGCATTCAGGGATGAAGA	2.36	1.8	0.316	4.06	–	2.22	1.38	2.24	2.5	0.485
CCGAGTATGTTACGAGGGGGCATTCAGTGCGAAT	1.03	4.44	0.955	3.9	–	1.45	0.332	1.29	2.28	0.244
